Measured values as given in PubChem BioAssay (Tox21).
Inconclusive results are not listed. A call without a number means that no potency is given here. The source made the active and inactive calls. Unless noted, calls come from the whole dose curve; as a rule, active = well fitted curve in the direction sought with a large enough effect in the repeat runs; inconclusive = weak or mixed curves; inactive = no such curve, though single readings can be large; an effect the other way counts as inactive or inconclusive.

Tests used:
[1] = target: Retinoic acid receptor RXR-alpha (Homo sapiens) (UniProt P19793); experiment: qHTS assay to identify small molecule agonists of the RXR signaling pathway (AID 1159527; calls by dose curve; note: nearly all actives have a fitted effect of over 35% in size)
In short: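 Reporter activation is measured as beta-lactamase activity via FRET substrate cleavage (emission 460/530 nm) in HEK 293T cells expressing an RXR-alpha-driven bla construct, following 16 hr compound exposure at 37 C.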

[2] = qHTS assay to identify small molecule antagonists of the retinoid acid receptor (RAR) signaling pathway - cell viability counter screen (AID 1159551); note: nearly all actives have a fitted effect of over 35% in size
In short: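 ATP-based viability, C3RL4 cells, 6 h at 37 C with 1 uM final retinol co-added after compound; luminescence read 30 min post CellTiter-Glo, RT.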

[3] = qHTS assay to identify small molecule antagonists of the retinoic acid receptor (RAR) signaling pathway (AID 1159552; note: nearly all actives have a fitted effect of over 50% in size; note: potency is the fitted concentration of half-maximal effect)
In short: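 Overnight-plated C3RL4 reporter cells get compound, then retinol to 1 uM final; plates sit 6 hr at 37 C, 5% CO2. A luciferase reagent is added and light output recorded after 30 min at room temperature.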

[4] = qHTS assay to identify small molecule agonists of the retinoic acid receptor (RAR) signaling pathway (AID 1159553); note: potency is the fitted concentration of half-maximal effect
In short: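 Quantitative high-throughput format: the Tox21 10K library was tested on C3RL4 RARE-luciferase cells for 6 hr at 37 C and 5% CO2, with luminescence measured after a 30 min room-temperature reagent step.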

[5] = qHTS assay to identify small molecule antagonists of the estrogen related receptor (ERR) signaling pathway from Tox21 library - cell viability counter screen (AID 1224834); note: nearly all actives have a fitted effect of over 30% in size
In short: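 Compounds in DMSO were pinned onto ERR cells that had been incubated for 6 h, and the plates were held at 37 C for 17.5 h. CellTiter-Fluor reagent was then added and fluorescence was measured after 30 min.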

[6] = target: Luciferin 4-monooxygenase (Photinus pyralis) (UniProt P08659); experiment: qHTS assay to identify small molecule inhibitors of firefly luciferase (AID 1224835); note: nearly all actives have a fitted effect of over 25% in size; note: potency is the fitted concentration of half-maximal effect
In short: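 Quantitative HTS format; KM concentrations of both substrates. Purified P. pyralis FLuc activity quantified from luminescence images.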

[7] = target: Nuclear receptor subfamily 1 group I member 3 (Homo sapiens) (UniProt Q14994); experiment: qHTS assay to identify small molecule antagonists of the constitutive androstane receptor (CAR) signaling pathway (AID 1224838);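 note: HepG2 cells stably expressing hCAR with CYP2B6 luciferase reporter stimulated by CITCO; nearly all actives have a fitted effect of over 40% in size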; note: potency is the fitted concentration of half-maximal effect
In short: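 Luminescence from a CYP2B6-2.2kb promoter reporter in hCAR-expressing HepG2 cells reflects CAR signaling. Cells received compounds at 15 concentrations and 50 nM CITCO (final), then incubated 24 h at 37 C/5% CO2.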

[8] = qHTS assay to identify small molecule antagonists of the estrogen related receptor signaling pathway with the pleiotropic PPARgamma coactivator (PGC) from Tox21 10K library - cell viability counter screen (AID 1224840; active = well fitted cell-killing curve with a large enough effect in the repeat runs, not every such curve was filed as active; note: nearly all actives have a fitted effect of over 40% in size)
In short: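 Cell viability is measured by CellTiter-Fluor fluorescence in PGC/ERR cells that receive compounds after a 6-hour attachment period and are then incubated 17.5 hours at 37 C.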

[9] = qHTS assay to identify small molecule antagonists of the estrogen related receptor signaling pathway with the pleiotropic PPARgamma coactivator (PGC) from Tox21 10K library (AID 1224841; call rule not given here; note: actives are mostly falling curves and most rising ones were filed inactive; nearly all actives have a fitted effect of over 50% in size; note: potency is the fitted concentration of half-maximal effect)
In short: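 Cells stably carrying the PGC/ERR reporter, seeded at 2,000 per well, received pin-transferred compounds 6 h post-plating. Exposure lasted 18 h at 37 C. Signal: One-Glo luminescence.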

[10] = qHTS assay to identify small molecule agonists of the estrogen related receptor signaling pathway with the pleiotropic PPARgamma coactivator (PGC) from Tox21 10K library (AID 1224842); note: nearly all actives have a fitted effect of over 15% in size; note: potency is the fitted concentration of half-maximal effect
In short: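 PGC/ERR reporter cells (NTP line) were seeded 2,000 per well, rested 6 h at 37 C/5% CO2, then pin-dosed with compounds in DMSO for 18 h at 37 C; luciferase read by One-Glo luminescence after 30 min at room temperature.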

[11] = qHTS assay to identify small molecule agonists of the constitutive androstane receptor (CAR) signaling pathway - cell viability counter screen (AID 1224836); note: series mostly up to about 92 µM; nearly all actives have a fitted effect of over 45% in size
In short: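 Fluorescence from CellTiter-Fluor indicates live cells after 23 h exposure. The human hepatoma line expresses hCAR and a CYP2B6-2.2kb reporter. Incubation medium contains 0.75 uM PK11195 (final).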

[12] = qHTS assay to identify small molecule antagonists of the constitutive androstane receptor (CAR) signaling pathway - cell viability counter screen (AID 1224837); note: series mostly up to about 92 µM; nearly all actives have a fitted effect of over 45% in size
In short: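 Cells are seeded, rested 4 hr at 37 C/5% CO2, dosed with compound (15-point series) and 50 nM CITCO, incubated a further 23 hr, and then CellTiter-Fluor reagent is added before fluorescence is read. The line is HepG2 with stable hCAR and CYP2B6-2.2kb.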

[13] = qHTS assay to identify small molecule agonists of the RXR signaling pathway - cell viability counter screen (AID 1159529); note: series mostly up to about 77 µM; nearly all actives have a fitted effect of over 50% in size
In short: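 Tox21 10K compounds were tested for cytotoxicity against GeneBLAzer RXR-alpha HEK 293T cells grown in 2% charcoal-stripped FBS. Exposure lasted 16 hr at 37 C, 5% CO2; viability read by CellTiter-Glo luminescence.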

[14] = target: Nuclear receptor subfamily 1 group I member 3 (Homo sapiens) (UniProt Q14994); experiment: qHTS assay to identify small molecule agonists of the constitutive androstane receptor (CAR) signaling pathway (AID 1224839); note: nearly all actives have a fitted effect of over 15% in size; note: potency is the fitted concentration of half-maximal effect
In short: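 Stable hCAR/CYP2B6-2.2kb HepG2 line in DMEM with 10% FBS; compounds (15 concentrations) and 0.75 uM PK11195 final, 24 h at 37 C/5% CO2, then ONE-Glo luminescence after 30 min.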

Chain of Retinoic acid receptor RXR-alpha (Homo sapiens) (P19793 whole entry, looked up): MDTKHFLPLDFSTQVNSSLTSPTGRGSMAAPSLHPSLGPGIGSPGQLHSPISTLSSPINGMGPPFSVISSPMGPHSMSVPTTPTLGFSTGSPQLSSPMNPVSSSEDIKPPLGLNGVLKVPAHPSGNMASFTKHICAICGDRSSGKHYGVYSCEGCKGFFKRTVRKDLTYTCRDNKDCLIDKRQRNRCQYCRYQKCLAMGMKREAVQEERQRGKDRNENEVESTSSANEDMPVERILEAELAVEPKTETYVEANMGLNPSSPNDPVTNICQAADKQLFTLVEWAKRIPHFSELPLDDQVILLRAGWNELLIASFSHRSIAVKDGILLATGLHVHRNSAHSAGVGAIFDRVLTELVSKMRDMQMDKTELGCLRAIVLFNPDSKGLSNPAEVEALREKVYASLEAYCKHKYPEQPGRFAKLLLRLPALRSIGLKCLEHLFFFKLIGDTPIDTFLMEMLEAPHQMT
Chain of Luciferin 4-monooxygenase (Photinus pyralis) (P08659 whole entry, looked up): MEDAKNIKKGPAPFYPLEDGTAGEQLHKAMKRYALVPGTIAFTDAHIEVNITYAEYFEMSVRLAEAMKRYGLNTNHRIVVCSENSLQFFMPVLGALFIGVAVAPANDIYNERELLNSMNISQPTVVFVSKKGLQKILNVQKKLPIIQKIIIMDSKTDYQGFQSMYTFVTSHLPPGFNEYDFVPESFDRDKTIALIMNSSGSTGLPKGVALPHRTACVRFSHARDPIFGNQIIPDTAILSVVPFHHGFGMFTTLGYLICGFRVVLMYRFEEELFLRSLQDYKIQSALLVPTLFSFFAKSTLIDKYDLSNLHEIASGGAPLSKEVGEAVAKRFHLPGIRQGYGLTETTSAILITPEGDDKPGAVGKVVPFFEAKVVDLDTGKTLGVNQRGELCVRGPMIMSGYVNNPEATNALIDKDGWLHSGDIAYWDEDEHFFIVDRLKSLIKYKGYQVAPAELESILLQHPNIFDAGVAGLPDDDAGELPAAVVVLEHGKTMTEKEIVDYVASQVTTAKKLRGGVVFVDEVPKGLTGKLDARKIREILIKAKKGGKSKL
Chain of Nuclear receptor subfamily 1 group I member 3 (Homo sapiens) (Q14994 whole entry, looked up): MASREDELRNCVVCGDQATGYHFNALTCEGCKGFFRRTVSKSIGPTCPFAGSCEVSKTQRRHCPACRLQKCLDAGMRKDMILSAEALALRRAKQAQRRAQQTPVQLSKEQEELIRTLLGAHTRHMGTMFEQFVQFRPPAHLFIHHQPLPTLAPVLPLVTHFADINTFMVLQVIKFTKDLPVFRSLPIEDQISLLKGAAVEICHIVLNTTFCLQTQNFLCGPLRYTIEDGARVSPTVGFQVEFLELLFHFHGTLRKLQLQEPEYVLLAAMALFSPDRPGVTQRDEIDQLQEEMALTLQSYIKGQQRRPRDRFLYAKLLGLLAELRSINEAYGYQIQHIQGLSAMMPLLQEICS

| SMILES | Potency [1] | outcome [2] | Potency [3] | Potency [4] | Potency [5] | Potency [6] | Potency [7] | outcome [8] | Potency [9] | Potency [10] | outcome [11] | outcome [12] | Potency [13] | Potency [14] |
| --- | --- | --- | --- | --- | --- | --- | --- | --- | --- | --- | --- | --- | --- | --- |
| O=S(=O)(c1cccc2cnccc12)N1CCCNCC1 | inactive | inactive | 29800 nM (active) | inactive | inactive | inactive | 13300 nM (active) | inactive | 23700 nM (active) | inactive |  |  |  |  |
| C1C2OC2C2C1C1CC2C2OC12 (stereo unspecified) | inactive | inactive | inactive | inactive | inactive | inactive | inactive | inactive |  |  | inactive | inactive |  |  |
| Oc1ccc2c(c1)OC[C@@H](N1CCC(O)(c3ccc(F)cc3)CC1)[C@H]2O |  | inactive | inactive | 531 nM (active) | inactive | 1550 nM (active) | inactive | inactive | inactive | 4730 nM (active) | inactive | inactive | inactive | 3760 nM (active) |
| CCCCNc1ccccc1 |  | inactive | inactive | inactive | inactive | inactive | inactive | inactive |  |  | inactive | inactive | inactive | inactive |
| OCCCCCCO | inactive | inactive | inactive | inactive | inactive | inactive | inactive | inactive |  |  | inactive | inactive |  | inactive |
| N#CCc1ccccc1[N+](=O)[O-] | inactive | inactive | inactive | inactive | inactive | inactive | inactive | inactive |  |  | inactive | inactive |  | inactive |
| CC1=CC(=O)CCC1 | inactive | inactive | inactive | inactive | inactive | inactive | inactive | inactive |  |  | inactive | inactive |  | inactive |
| CCCCN(CCO)CCO | inactive | inactive |  |  | inactive | inactive | inactive | inactive | inactive | inactive | inactive | inactive |  | inactive |
| COc1ccc(N=[N+]([O-])c2ccc(OC)cc2)cc1 | inactive | inactive | inactive | 27 nM (active) | inactive | 222 nM (active) |  | inactive |  |  | inactive | inactive |  | 762 nM (active) |
| CC(C)c1ccc2oc3nc(N)c(C(=O)O)cc3c(=O)c2c1 |  | inactive | inactive | 2110 nM (active) | inactive | 275 nM (active) | inactive | inactive | inactive | 1330 nM (active) | inactive | inactive | inactive | 841 nM (active) |
